This note sets out measurements from PubChem BioAssay (EPA / NIEHS).

“And” between values parts separate entries of the source, which are not always exact repeats. Equal values may be shown once. Results filed as inconclusive are left out. The source made the active and inactive calls. How the source made its calls, unless noted: active means hit-call score of the fitted dose curve at least 0.9, where 1 is the maximum; inactive means score below 0.9.

Experiment [1] deals with Retinoic acid receptor RXR-alpha (Homo sapiens) (UniProt P19793). Description: OT_NURR1_NURR1RXRa_0480: Odyssey Thera (OT) 8-hour HEK293T Protein Complementation Assay for Nurr1/retinoid X receptor (RXR) (AID 2283385; active means hit-call score of the fitted dose curve at least 0.9, where 1 is the maximum). The method in brief: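 Read-out: fluorescence from protein-fragment complementation between Nurr1 and RXRα in human HEK293T cells, 8 h after dosing. DMSO served as negative control; increased signal counted as activity.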

Experiment [2] shares this target. Description: OT_NURR1_NURR1RXRa_1440: Odyssey Thera (OT) 24-hour HEK293T Protein Complementation Assay for Nurr1/retinoid X receptor (RXR) (AID 2283386; active means hit-call score of the fitted dose curve at least 0.9, where 1 is the maximum). The method in brief:
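Fluorescence PCA read-out; HEK293T; 24 h post-dose; bait/prey fused to reporter fragments; gain-of-signal fit vs DMSO negative control.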

Read-out in experiment [3]: Tumor necrosis factor receptor superfamily member 6 (Homo sapiens) (UniProt P25445)
Nature of the experiment: LTEA_HepaRG_FAS: Life Technologies and Expression Analysis (LTEA) Assay for Fas cell surface death receptor (FAS) using HepaRG (AID 2283447). Particulars: mRNA level, 48 h; actives raise or lower the signal. The method in brief: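 FAS transcript level was measured by TaqMan qRT-PCR against three housekeeping genes after 48 h chemical exposure. Cells were HepaRG, 0.5% DMSO vehicle, with a top concentration of 100 uM and half-log dilutions over eight points, in duplicate.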

Read-out in experiment [4]: Fatty acid synthase (Homo sapiens) (UniProt P49327)
Description: LTEA_HepaRG_FASN: Life Technologies and Expression Analysis (LTEA) Assay for Fatty Acid Synthase (FASN) using HepaRG (AID 2283448). Conditions: mRNA level, 48 h; actives raise or lower the signal. The method in brief:
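HepaRG, 48 h exposure, 8-pt half-log series top 100 uM, 0.5% DMSO vehicle, duplicates. Readout: FASN transcript by Fluidigm qRT-PCR; housekeeping-normalized; bidirectional curve fit vs DMSO baseline.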

Read-out in experiment [5]: Cyclin D2 (CCND2), CCND2 (gene 894)
Nature of the experiment: LTEA_HepaRG_CCND2: Life Technologies and Expression Analysis (LTEA) Assay for Cyclin D2 (CCND2) using HepaRG (AID 2283449). Particulars: mRNA level, 48 h; actives raise or lower the signal. The method in brief: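 CCND2 transcript levels, quantified by qRT-PCR and normalised to three housekeeping genes, were fitted bidirectionally against 0.5% DMSO. HepaRG cultures were dosed 48 h in duplicate with an 8-point half-log series up to 100 uM.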

Read-out in experiment [6]: Cyclin Dependent Kinase Inhibitor 1A (CDKN1A), CDKN1A (gene 1026)
Description: LTEA_HepaRG_CDKN1A: Life Technologies and Expression Analysis (LTEA) Assay for Cyclin Dependent Kinase Inhibitor 1A (CDKN1A) using HepaRG (AID 2283450). Conditions: mRNA level, 48 h; actives raise or lower the signal. The gist of the method: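 Differentiated human HepaRG cells, pre-cultured 48 h, were exposed in duplicate for 48 h in serum-free induction medium to eight half-log concentrations up to 100 uM (0.5% DMSO). CDKN1A mRNA was measured by qRT-PCR, normalized to ACTB/GAPDH/POLR2A, bidirectionally fitted versus DMSO.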

Read-out in experiment [7]: Cyclin D1 (CCND1), CCND1 (gene 595)
Nature of the experiment: LTEA_HepaRG_CCND1: Life Technologies and Expression Analysis (LTEA) Assay for Cyclin D1 (CCND1) using HepaRG (AID 2283451). Particulars: mRNA level, 48 h; actives raise or lower the signal. The method in brief:
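Differentiated human HepaRG cells in serum-free induction medium were exposed 48 h to eight half-log concentrations up to 100 uM in 0.5% DMSO; mRNA quantified by TaqMan qRT-PCR, normalized to ACTB, GAPDH, POLR2A, fitted bidirectionally versus DMSO.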

Read-out in experiment [8]: catalase (CAT), CAT (gene 847)
Description: LTEA_HepaRG_CAT: Life Technologies and Expression Analysis (LTEA) Assay for catalase (CAT) using HepaRG (AID 2283452).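 On AC50: TaqMan qRT-PCR signal normalized to ACTB GAPDH and POLR2A housekeeping genes.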 Particulars: mRNA level, 48 h; actives raise or lower the signal. The gist of the method: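 Expression of CAT was quantified by TaqMan qRT-PCR with ACTB/GAPDH/POLR2A normalization after 48 h chemical exposure of HepaRG. Eight-point half-log series, top 100 uM, in 0.5% DMSO; gain or loss fitted against vehicle.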

In experiment [9] the target is Peroxisome proliferator-activated receptor gamma (Homo sapiens) (UniProt P37231). Description: OT_PPARg_PPARgSRC1_0480: Odyssey Thera (OT) 8-hour Protein-Complementation Assay for Peroxisome Proliferator-activated Receptor Gamma / SRC-1 Co-activator (AID 2283387; active means hit-call score of the fitted dose curve at least 0.9, where 1 is the maximum). The method in brief:
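HEK293T transiently transfected with PPARg and SRC-1 fused to Venus YFP fragments, compounds 8 h at 37C. Fixed, Draq5-stained cells imaged; nuclear/cytoplasmic 488 nm fluorescence ratio over at least 350 cells per image; gain fitted versus DMSO.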

Experiment [10] shares this target. Description: OT_PPARg_PPARgSRC1_1440: Odyssey Thera (OT) 24-hour Protein-Complementation Assay for Peroxisome Proliferator-activated Receptor Gamma/ SRC-1 Co-activator (AID 2283388; active means hit-call score of the fitted dose curve at least 0.9, where 1 is the maximum). The gist of the method:
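HEK293T cells transiently transfected with PPARg and SRC-1 fused via (Gly4Ser)2 linker to split Venus YFP fragments (IFP1/IFP2) were dosed 24 h; fixed, Draq5-stained, imaged at 488/635 nm; nuclear/cytoplasmic fluorescence ratio scored versus DMSO baseline, gain-of-signal.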

Experiment [11] in a line: CEETOX_H295R_OHPREG: CeeTox H295R High-throughput Steroidogenesis Assay for OH-Pregnenolone (OHPREG) (AID 2283434). Conditions: actives raise or lower the signal. The method in brief:
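Secreted 17alpha-hydroxypregnenolone measured by HPLC-MS/MS after liquid-liquid extraction. Human adrenal H295R cells received 48 h forskolin (10 uM) stimulation before 48 h chemical exposure at 0.1% final DMSO; MTT viability in same wells; bidirectional fit against DMSO.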

The nature of experiment [12]: CEETOX_H295R_OHPROG: CeeTox H295R High-throughput Steroidogenesis Assay for OH-Progesterone (OHPROG) (AID 2283435).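 On AC50: 17alpha-hydroxyprogesterone secreted into medium measured by HPLC-MS/MS.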 Conditions: actives raise or lower the signal. The method in brief:
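HPLC-MS/MS quantification of 17alpha-hydroxyprogesterone secreted by H295R cells after 48 h chemical exposure, following 48 h 10 uM forskolin prestimulation. Gain or loss of signal fitted relative to DMSO. Viability checked by MTT in the same wells.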

Experiment [13] can be described thus: CEETOX_H295R_PROG: CeeTox H295R High-throughput Steroidogenesis Assay for Progesterone (PROG) (AID 2283442). Conditions: actives raise or lower the signal. The method in brief:
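H295R human adrenal cells were prestimulated with 10 uM forskolin for 48 h, then exposed to test chemical (0.1% DMSO final) for 48 h. Medium progesterone was MTBE-extracted and quantified by HPLC-MS/MS, with bidirectional fitting against DMSO.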

Experiment [14] in a line: CEETOX_H295R_ANDR: CeeTox H295R High-throughput Steroidogenesis Assay for Androstenedione (ANDR) (AID 2283436). Conditions: actives raise or lower the signal. The gist of the method: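 Medium from 48 h chemical-treated H295R adrenal cells was extracted with MTBE and androstenedione measured by LC-MS/MS. Activity was fit in both directions relative to DMSO. Cytotoxic concentrations were re-tested after dilution until MTT viability reached ≥70%.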

A short description of experiment [15]: CEETOX_H295R_11DCORT: CeeTox H295R High-throughput Steroidogenesis Assay for 11-Deoxycortisol (11DCORT) (AID 2283432). Conditions: actives raise or lower the signal. The gist of the method:
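H295R cells prestimulated 48 h with 10 uM forskolin, then exposed 48 h to chemical in 0.1% DMSO. 11-Deoxycortisol in medium quantified by HPLC-MS/MS after MTBE extraction; bidirectional fit versus DMSO. MTT viability read in same wells.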

Experiment [16] is described as follows: CEETOX_H295R_CORTIC: CeeTox H295R High-throughput Steroidogenesis Assay for Corticosterone (CORTIC) (AID 2283437). Conditions: actives raise or lower the signal. The method in brief:
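Medium corticosterone was quantified by tandem mass spectrometry following 48 hours of chemical exposure (0.1% DMSO) in human H295R cells previously stimulated 48 hours with 10 uM forskolin. Viability checked by MTT; chemicals diluted and retested when viability fell below 70%.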

A short description of experiment [17]: CEETOX_H295R_CORTISOL: CeeTox H295R High-throughput Steroidogenesis Assay for Cortisol (AID 2283438).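 Further: cortisol secreted into medium quantified by LC-MS/MS.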 Conditions: actives raise or lower the signal. The gist of the method: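 Read-out: cortisol in culture medium by reverse-phase C18 HPLC with ESI-positive tandem MS, after MTBE liquid-liquid extraction. Cells: human adrenal H295R, forskolin-primed (10 uM, 48 h) before 48 h chemical exposure in 0.1% DMSO.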

Experiment [18] can be described thus: CEETOX_H295R_DOC: CeeTox H295R High-throughput Steroidogenesis Assay for DOC (AID 2283439). Particulars: actives raise or lower the signal. The gist of the method:
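Human adrenocortical H295R cells, passages up to 10, received 10 uM forskolin for 48 h before chemical addition. After another 48 h exposure in 0.1% DMSO, secreted DOC was measured by LC-MS/MS, with gain or loss fitted against DMSO controls.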

Chain of Retinoic acid receptor RXR-alpha (Homo sapiens) (P19793 whole entry, looked up, the tested form may be a part): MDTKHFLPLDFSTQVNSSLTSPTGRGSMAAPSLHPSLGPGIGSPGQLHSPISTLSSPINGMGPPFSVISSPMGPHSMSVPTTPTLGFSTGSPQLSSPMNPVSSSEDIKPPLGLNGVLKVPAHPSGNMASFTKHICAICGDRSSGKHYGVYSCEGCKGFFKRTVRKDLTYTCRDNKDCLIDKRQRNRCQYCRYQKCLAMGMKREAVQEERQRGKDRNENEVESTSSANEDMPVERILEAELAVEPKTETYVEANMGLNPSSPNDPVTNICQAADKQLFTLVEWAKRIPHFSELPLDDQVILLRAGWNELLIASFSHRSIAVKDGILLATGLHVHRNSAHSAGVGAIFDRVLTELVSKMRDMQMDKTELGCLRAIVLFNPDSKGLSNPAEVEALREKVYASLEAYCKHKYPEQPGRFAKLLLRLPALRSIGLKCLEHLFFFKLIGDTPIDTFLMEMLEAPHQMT
Chain of Peroxisome proliferator-activated receptor gamma (Homo sapiens) (P37231 whole entry, looked up, the tested form may be a part): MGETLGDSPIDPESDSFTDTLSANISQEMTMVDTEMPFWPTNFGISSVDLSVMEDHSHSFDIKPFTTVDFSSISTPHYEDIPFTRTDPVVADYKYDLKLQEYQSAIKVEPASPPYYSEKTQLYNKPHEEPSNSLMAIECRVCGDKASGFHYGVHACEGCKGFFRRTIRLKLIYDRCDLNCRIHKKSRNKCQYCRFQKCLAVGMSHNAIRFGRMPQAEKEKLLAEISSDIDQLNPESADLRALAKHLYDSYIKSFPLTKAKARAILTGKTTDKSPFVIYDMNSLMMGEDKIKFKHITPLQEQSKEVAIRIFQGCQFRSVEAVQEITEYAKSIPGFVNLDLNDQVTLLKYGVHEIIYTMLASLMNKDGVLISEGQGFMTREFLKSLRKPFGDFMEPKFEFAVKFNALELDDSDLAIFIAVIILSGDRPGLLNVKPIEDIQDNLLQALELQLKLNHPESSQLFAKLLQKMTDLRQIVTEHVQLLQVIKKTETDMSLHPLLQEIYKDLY
Chain of Fatty acid synthase (Homo sapiens) (P49327 whole entry, looked up): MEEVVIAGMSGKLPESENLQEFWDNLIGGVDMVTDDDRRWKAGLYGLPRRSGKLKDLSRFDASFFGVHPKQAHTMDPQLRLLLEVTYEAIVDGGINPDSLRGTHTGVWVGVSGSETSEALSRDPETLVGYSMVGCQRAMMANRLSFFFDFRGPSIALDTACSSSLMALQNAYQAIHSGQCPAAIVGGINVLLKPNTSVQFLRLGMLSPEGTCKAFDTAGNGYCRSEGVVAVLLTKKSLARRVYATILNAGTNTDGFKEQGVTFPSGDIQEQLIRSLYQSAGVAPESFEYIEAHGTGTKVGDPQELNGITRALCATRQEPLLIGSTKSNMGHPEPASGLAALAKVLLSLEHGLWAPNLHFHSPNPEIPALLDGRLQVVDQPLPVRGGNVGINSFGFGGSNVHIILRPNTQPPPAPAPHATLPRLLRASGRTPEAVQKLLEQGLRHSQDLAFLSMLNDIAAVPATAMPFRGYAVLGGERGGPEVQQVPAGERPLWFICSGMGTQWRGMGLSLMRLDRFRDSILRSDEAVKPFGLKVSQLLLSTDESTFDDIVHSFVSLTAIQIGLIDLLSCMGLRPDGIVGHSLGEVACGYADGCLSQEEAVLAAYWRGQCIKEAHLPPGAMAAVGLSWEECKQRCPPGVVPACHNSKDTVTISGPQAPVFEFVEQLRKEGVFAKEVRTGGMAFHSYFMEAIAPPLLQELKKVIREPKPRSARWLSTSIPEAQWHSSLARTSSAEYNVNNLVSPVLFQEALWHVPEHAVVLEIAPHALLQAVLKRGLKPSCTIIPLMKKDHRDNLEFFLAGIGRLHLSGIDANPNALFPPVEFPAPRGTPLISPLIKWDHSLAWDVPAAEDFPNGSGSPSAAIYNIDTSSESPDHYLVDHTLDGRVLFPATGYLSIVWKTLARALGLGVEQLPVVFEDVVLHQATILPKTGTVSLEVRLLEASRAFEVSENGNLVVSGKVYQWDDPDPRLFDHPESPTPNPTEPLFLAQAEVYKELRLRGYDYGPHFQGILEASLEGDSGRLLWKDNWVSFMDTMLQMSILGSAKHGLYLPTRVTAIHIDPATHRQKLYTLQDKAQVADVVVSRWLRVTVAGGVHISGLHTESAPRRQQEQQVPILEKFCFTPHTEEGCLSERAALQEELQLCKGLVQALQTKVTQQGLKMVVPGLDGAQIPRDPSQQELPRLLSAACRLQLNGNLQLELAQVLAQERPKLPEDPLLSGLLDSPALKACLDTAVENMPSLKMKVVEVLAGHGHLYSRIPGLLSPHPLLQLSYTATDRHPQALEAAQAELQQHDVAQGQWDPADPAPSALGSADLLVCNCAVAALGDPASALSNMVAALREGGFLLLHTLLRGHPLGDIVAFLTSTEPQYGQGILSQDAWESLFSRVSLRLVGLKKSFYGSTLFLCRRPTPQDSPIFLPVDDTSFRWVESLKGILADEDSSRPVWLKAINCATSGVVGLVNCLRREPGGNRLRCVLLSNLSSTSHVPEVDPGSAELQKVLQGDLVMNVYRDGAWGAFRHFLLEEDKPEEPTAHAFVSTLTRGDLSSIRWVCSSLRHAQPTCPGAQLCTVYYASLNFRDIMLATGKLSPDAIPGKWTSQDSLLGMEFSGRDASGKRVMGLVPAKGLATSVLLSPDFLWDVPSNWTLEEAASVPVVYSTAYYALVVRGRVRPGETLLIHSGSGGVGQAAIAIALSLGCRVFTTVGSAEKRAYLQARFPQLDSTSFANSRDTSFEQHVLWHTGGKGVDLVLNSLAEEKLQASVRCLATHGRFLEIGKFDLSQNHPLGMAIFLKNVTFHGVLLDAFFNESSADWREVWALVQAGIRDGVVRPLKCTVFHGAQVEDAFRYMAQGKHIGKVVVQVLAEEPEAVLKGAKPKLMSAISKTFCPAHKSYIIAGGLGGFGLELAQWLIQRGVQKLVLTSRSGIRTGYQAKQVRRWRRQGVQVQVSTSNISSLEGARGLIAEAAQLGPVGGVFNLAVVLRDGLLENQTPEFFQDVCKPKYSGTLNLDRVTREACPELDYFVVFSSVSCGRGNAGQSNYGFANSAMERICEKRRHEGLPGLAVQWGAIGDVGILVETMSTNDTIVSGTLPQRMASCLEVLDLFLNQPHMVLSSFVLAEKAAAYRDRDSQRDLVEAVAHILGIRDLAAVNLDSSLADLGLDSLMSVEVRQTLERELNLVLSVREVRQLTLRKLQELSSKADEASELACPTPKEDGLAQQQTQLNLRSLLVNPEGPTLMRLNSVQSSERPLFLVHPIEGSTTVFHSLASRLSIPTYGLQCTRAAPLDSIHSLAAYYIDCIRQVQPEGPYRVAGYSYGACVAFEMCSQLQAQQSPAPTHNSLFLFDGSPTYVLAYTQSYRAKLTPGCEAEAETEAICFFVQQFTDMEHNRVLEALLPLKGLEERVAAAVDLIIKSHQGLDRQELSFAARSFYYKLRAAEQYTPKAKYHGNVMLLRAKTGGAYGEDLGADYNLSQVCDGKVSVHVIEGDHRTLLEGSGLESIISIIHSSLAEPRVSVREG

As to `CC(=O)OC[C@H]1O[C@@](COC(C)=O)(O[C@H]2O[C@H](COC(C)=O)[C@@H](OC(C)=O)[C@H](OC(C)=O)[C@H]2OC(C)=O)[C@@H](OC(C)=O)[C@@H]1OC(C)=O`, the call in [1], in [2], in experiment [3], in [4], in experiment [5] and in experiment [6] was inactive. In addition, the compound was called inactive in experiment [7] and in [8].
For the compound `Cc1c(-c2cccnc2)c2ccccc2n1CCCCC(=O)O`, the result in experiment [1], in experiment [9], in experiment [10], in [11], in experiment [12] and in experiment [3] was inactive. For the same compound, the outcome in [5], in experiment [6] and in [8] was inactive. For the same compound, the AC50 – broadly, the concentration giving half of the maximal activity seen – in experiment [13] was 7.25 µM (active).
`CNS(=O)(=O)c1cc(C(=O)N2CCC(CCN3C4CCC3CC(n3c(C)nc5ccccc53)C4)(c3cccc(F)c3)CC2)c(Cl)cc1F` (centres undefined): the AC50 in [2] is 28.4 µM (active) and 12.1 µM (active); in [12], 2.65 µM (active); in experiment [14], 3.6 µM (active); in [6], 31 µM (active); in experiment [8], 15.6 µM (active). The compound was classed as inactive in experiment [9], in experiment [10], in [11], in experiment [13], in experiment [3] and in experiment [4]. In addition, the outcome in [5] and in experiment [7] was inactive.
As for `COc1ccc(-n2nc(C(F)F)cc2-c2ccc(S(C)=O)cc2)cc1` (centres undefined), the outcome in experiment [2], in [9], in experiment [10], in experiment [15], in experiment [11] and in [12] was inactive. Besides, the result in [16], in experiment [17], in experiment [18], in experiment [13], in experiment [3] and in experiment [4] was inactive. Also, the call in experiment [5], in experiment [6] and in experiment [8] was inactive.
For the compound `Cn1c(=O)c2c(ncn2C)n(C)c1=O`, the call in experiment [1], in experiment [2], in experiment [9], in [10], in experiment [3] and in [5] was inactive. In addition, the compound was called inactive in experiment [6] and in [8].
